L3MBTL1 block = blocks human L3MBTL1; Q9Y468; AlphaScreen L3MBTL1–H3K9me1 peptide binding; Potency, µM (top dose mostly 57.1 µM), actives largely listed as inhibitors; actives 0.66% (n = 230,000); AID 485360; note: nearly all actives have a fitted effect of over 60% in size
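L3MBTL1 50 nM + b-AHA-H3(1-15)K9me1 75 nM, 30 min RT; compound added, 30 min RT; streptavidin donor/Ni-chelate acceptor beads 10 ug/mL each final, 30 min RT dark; AlphaScreen read.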
BAZ2B inh = blocks human BAZ2B; Potency, µM (highest dose often 114 µM), actives largely listed as inhibitors; actives 4.4% (n = 360,000); AlphaScreen BAZ2B-H3K14Ac peptide displacement; note: nearly all actives have a fitted effect of over 60% in size
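Protein-peptide AlphaScreen: BAZ2B 50 nM, b-H3K14Ac 50 nM, 1x PBS pH 7.4 + 0.01% Tween-20. Preincubation 30 min RT; cpd 30 min RT (top 110 uM); beads 20 min RT, light-protected.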
G9a block = inhibitors of human histone lysine methyltransferase G9a. G9a H3K9 monomethylation, AlphaScreen, 2 h. AID 504332. actives 8.8% (n = 350,000). Q96KQ7. Potency, µM (highest dose often 102 µM), hits mostly inhibitors; note: nearly all actives have a fitted effect of over 75% in size
Target sequence (Q96KQ7 913-1193 limits assumed): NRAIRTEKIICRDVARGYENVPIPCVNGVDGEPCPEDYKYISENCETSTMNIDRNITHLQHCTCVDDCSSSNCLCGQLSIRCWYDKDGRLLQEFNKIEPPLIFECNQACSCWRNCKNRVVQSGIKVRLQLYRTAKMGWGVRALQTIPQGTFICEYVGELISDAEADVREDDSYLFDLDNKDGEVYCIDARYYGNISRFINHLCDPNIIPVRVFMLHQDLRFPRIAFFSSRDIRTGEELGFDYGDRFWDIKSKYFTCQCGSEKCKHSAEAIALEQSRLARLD
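Chemiluminescent proximity detection of H3K9 monomethylation, read after 10 min bead incubation in the dark. Reaction: 20 nM G9a, 500 nM biotin-H3K9 peptide, 20 uM SAM cofactor, 2 h, room temperature, following 15 min enzyme-compound preincubation.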
HP1b chromo inh = inhibitors of HP1-beta chromodomain binding to methylated histone tails; AlphaScreen HP1-beta / biotin-H3K9me3 peptide binding; P83916; actives 0.56% (n = 390,000); Potency, µM (highest dose often 114 µM), hits mostly inhibitors; note: nearly all actives have a fitted effect of over 70% in size
Target sequence (P83916 whole entry, looked up): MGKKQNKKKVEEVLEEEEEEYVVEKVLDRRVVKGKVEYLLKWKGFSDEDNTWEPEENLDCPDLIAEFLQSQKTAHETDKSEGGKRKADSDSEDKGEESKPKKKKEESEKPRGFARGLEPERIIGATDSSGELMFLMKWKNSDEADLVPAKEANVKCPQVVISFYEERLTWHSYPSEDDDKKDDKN
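HP1-beta protein (50 nM final) preincubated 30 min at room temperature with biotinylated H3(1-18)K9me3 peptide (50 nM) in PBS pH 7.4, 0.01% Tween-20, then compound added for 30 min. AlphaScreen streptavidin donor/nickel chelate acceptor beads (10 ug/mL final), 30 min dark, luminescence read.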
GLS inh = glutaminase GLS (human) inhibition; GLS enzymatic activity, qHTS titration; Potency, µM (doses to about 45.5 µM), most hits filed as inhibitors; actives 0.21% (n = 410,000); AID 624170
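Enzyme dispensed in phosphate buffer (45 mM, pH 8.2, 0.02% Tween-20), compounds pinned in, then 1 mM L-glutamine solution and the glutamate oxidase–HRP–Amplex Red mix added; fluorescence read immediately and again after 30 min at room temperature.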
JMJD2A Tudor inh = blocks the human JMJD2A Tudor domain; AlphaScreen JMJD2A-Tudor / H3K4me3 peptide binding; Potency, µM (top dose mostly 114 µM), usual class: inhibitors; actives 4.4% (n = 390,000); note: nearly all actives have a fitted effect of over 50% in size
Large screens that a line does not name were inactive. In the library only some 10% were active in any assay of this set; here they are far more common. Calls come from the whole dose curve; as a rule, active = well fitted curve in the direction sought with a large enough effect; inconclusive = small, poorly fitted or top-dose-only effect, or another doubt; inactive = no such curve, though single readings can be large; an effect the other way counts as inactive or inconclusive.

CCc1nn(-c2ccccc2)c2c1-c1cc(OC)c(OC)cc1C1(N2)C(=O)Nc2ccccc21 (stereo not given)	BAZ2B inh inconclusive, G9a block 79µM, JMJD2A Tudor inh inconclusive (no result: L3MBTL1 block)
COc1ccc(S(=O)(=O)c2c(Nc3c(C)cccc3C)sc(C(=O)c3ccc(F)cc3)c2N)cc1	JMJD2A Tudor inh inconclusive (no result: L3MBTL1 block)
CCCC1=Nc2cc(C(=O)N3CCCC3)ccc2Sc2ccc(C)cc21	BAZ2B inh inconclusive, JMJD2A Tudor inh 18µM (no result: L3MBTL1 block)
O=C(CCCN1C(=O)/C(=C/c2ccccc2)SC1=S)Nc1cccc(O)c1	L3MBTL1 block inconclusive, BAZ2B inh inconclusive, G9a block inconclusive, JMJD2A Tudor inh inconclusive
Cc1cc2cc(C(c3nnnn3Cc3ccco3)N3CCc4ccccc4C3)c(=O)[nH]c2cc1C (stereo not given)	BAZ2B inh 45µM, G9a block inconclusive (no result: L3MBTL1 block)
Brc1ccc(C2Nc3cccc4cccc(c34)N2)s1	BAZ2B inh inconclusive, G9a block 25µM, HP1b chromo inh inconclusive
COc1ccc(-n2c(=O)cnc3cnc(N(C)C)nc32)cc1	none (no result: L3MBTL1 block, BAZ2B inh, HP1b chromo inh, GLS inh, JMJD2A Tudor inh)
Cc1ccc(CCNC(=O)c2sc3nc4n(c(=O)c3c2C)CCCC4)cc1	BAZ2B inh inconclusive (no result: L3MBTL1 block)
CCOc1ccccc1CNc1ccc2cc(S(=O)(=O)N3CCC(C)CC3)ccc2n1	none (no result: L3MBTL1 block)
N=c1nc(SCCC(=O)O)ss1	G9a block 11µM
O=C(NCc1ccco1)c1cnn2c1NC(c1ccc(Br)cc1)CC2C(F)(F)F (stereo not given)	BAZ2B inh inconclusive, G9a block 50µM, HP1b chromo inh inconclusive, GLS inh inconclusive, JMJD2A Tudor inh inconclusive
CSc1ccccc1NC(=O)CN(C)CC(=O)Nc1ccccc1N1CCOCC1	none (no result: L3MBTL1 block)
Cc1cccc(-n2c3nc(=O)[nH]c(=O)c-3cc3cc([N+](=O)[O-])ccc32)c1	G9a block 50µM
O=C(CSCC(=O)N1CCOCC1)Nc1ccccc1	G9a block 45µM
CCC(=O)Nc1ccc(-c2csc(NNC(C)=O)n2)cc1	G9a block 14.1µM
Cc1ccc(-c2nc(CCNC(=O)c3ccco3)cs2)cc1	none
O=C(CSc1ccsc1[N+](=O)[O-])Nc1cc(F)ccc1F	L3MBTL1 block 40µM, BAZ2B inh 20µM, G9a block 35µM, HP1b chromo inh inconclusive, GLS inh inconclusive, JMJD2A Tudor inh 45µM
CCOC(=O)c1cc(C)n(-c2ccccc2)c1C	BAZ2B inh 79.4µM
COc1cc2c(=O)[nH]c3cc([N+](=O)[O-])ccc3c2cc1[N+](=O)[O-]	none (no result: L3MBTL1 block, BAZ2B inh, G9a block, HP1b chromo inh, JMJD2A Tudor inh)
Cc1cc(C)nc(NS(=O)(=O)c2ccc(NC(=O)Cc3ccccc3)cc2)n1	none (no result: L3MBTL1 block)
O=C1S/C(=C\C=C\c2ccco2)C(=O)N1c1ccccc1	L3MBTL1 block inconclusive, BAZ2B inh 40µM, G9a block 40µM, HP1b chromo inh inconclusive, JMJD2A Tudor inh 10µM
CCOCC(O)COc1ccc(NC(=O)CC[S+](C)C)cc1 (stereo not given)	none (no result: L3MBTL1 block, BAZ2B inh, HP1b chromo inh, JMJD2A Tudor inh)
CC1=C(c2ccc(C)c(C)c2)S(=O)(=O)N=C1N1CCC(C(=O)NCCc2ccc(Cl)cc2)CC1	none (no result: L3MBTL1 block)
Cc1ccc2nc(-c3ccc(N4C(=NC(=O)CCC(=O)O)SC5CS(=O)(=O)CC54)cc3)sc2c1 (stereo not given)	L3MBTL1 block 12.6µM, BAZ2B inh inconclusive, G9a block 44.7µM, HP1b chromo inh inconclusive, GLS inh inconclusive, JMJD2A Tudor inh inconclusive
Fc1ccc(COc2ccc(Br)cc2CNCC2CCCO2)cc1 (stereo not given)	G9a block 50µM
CCOc1cc2[nH]c(=O)n(CCC(=O)N3CCN(c4cccc(Cl)c4)CC3)c(=O)c2cc1OCC	none (no result: L3MBTL1 block)
COc1cc(Cl)c(S(=O)(=O)N2CCCC2)cc1Cl	none (no result: G9a block)
Cc1cccc(NC(=O)Cn2c(=O)n(CCCCCC(=O)NCc3ccccc3)c(=O)c3sccc32)c1	none (no result: L3MBTL1 block)
Cc1cc2c(s1)c1cnn(Cc3ccc(OC(F)F)cc3)c(=O)c1n2C	none (no result: L3MBTL1 block, BAZ2B inh, G9a block, HP1b chromo inh, GLS inh)
O=C(Nc1ccccc1C(=O)O)c1cncc(Br)c1	BAZ2B inh inconclusive, G9a block 4.5µM, JMJD2A Tudor inh inconclusive (no result: L3MBTL1 block, GLS inh)
NC(=O)C1CCN(c2cc(Cl)nc(N)n2)CC1	JMJD2A Tudor inh 10µM
O=C(c1csnn1)N1CCC2(CC1)CCN(c1ccncc1)CC2	none (no result: L3MBTL1 block, BAZ2B inh, HP1b chromo inh, GLS inh, JMJD2A Tudor inh)
O=C(N/N=C/c1cc([N+](=O)[O-])ccc1O)NC12CC3CC(CC(C3)C1)C2	BAZ2B inh inconclusive, GLS inh 10µM
COc1ccc(C(=O)N/N=C/c2cc3ccccc3[nH]c2=S)cc1	BAZ2B inh inconclusive, G9a block 0.708µM, JMJD2A Tudor inh 3.16µM (no result: L3MBTL1 block)
Cc1nn(C(C)C(=O)NCCCN2CCCCCC2)c(=O)c2c1sc1ccccc12 (stereo not given)	G9a block 50µM, JMJD2A Tudor inh 50µM (no result: L3MBTL1 block)
Cc1ccc(CNCc2ccccc2)s1	none (no result: L3MBTL1 block)
Cc1ccc(C(=O)Nc2nnc(-c3ccco3)o2)cc1C	BAZ2B inh inconclusive
CCOC(=O)C1CN(c2cc3c(cc2F)c(=O)c(C(=O)O)cn3CC)OC1C(=O)OCC (stereo not given)	BAZ2B inh inconclusive, G9a block 39.8µM, JMJD2A Tudor inh 56.2µM
CCOCCCNS(=O)(=O)c1ccc(NC(=O)c2ccc([N+](=O)[O-])cc2Cl)cc1	none
CCn1cc(C(=O)N2CCN(c3ccc(OC)cc3)CC2)c(=O)c2cc(S(=O)(=O)N3CCCCC3)ccc21	L3MBTL1 block inconclusive, BAZ2B inh inconclusive, G9a block 50µM
O=C(COC(=O)C1CCCCC1)Nc1ccc(N2CCCCC2)cc1	BAZ2B inh inconclusive, G9a block 11µM, HP1b chromo inh inconclusive, JMJD2A Tudor inh inconclusive
CC(/C=N/NC(=O)c1cccnc1)=C\c1ccccc1	none (no result: L3MBTL1 block, BAZ2B inh)
O=C(Nc1nnc(C2CC2)s1)c1cc2ccccc2o1	G9a block 14µM
CCNC(=O)c1ccc(C)c(-n2c(C)nc3cccnc32)c1	none (no result: L3MBTL1 block)
S=c1[nH]nc(-c2cccc(Cl)c2)n1/N=C/c1ccco1	G9a block 3.5µM, JMJD2A Tudor inh 32µM (no result: L3MBTL1 block)
CC12CCC=CC1C(c1ccoc1)N(Cc1ccccc1)C2=O (stereo not given)	none (no result: L3MBTL1 block, BAZ2B inh, G9a block, GLS inh)
Cc1cc(-c2nnc(-c3ccccc3)c(-c3ccccc3)n2)c(C)o1	BAZ2B inh inconclusive, G9a block 16µM, JMJD2A Tudor inh inconclusive
O=C(CSc1nc(=O)n(Cc2ccco2)c2c1CCC2)NCc1ccccc1Cl	none (no result: L3MBTL1 block)
COc1ccc(C)cc1S(=O)(=O)n1c([N+](=O)[O-])cnc1C	G9a block inconclusive

High-throughput results as filed in PubChem BioAssay.
